CYP2C9 activ: increases human cytochrome P450 2C9 activity; P11712; recombinant CYP2C9, luciferin-H conversion, luminescence; active compounds read high; factor 1 = untreated enzyme, 0 = blocked; activation factor at 5 µM; actives 1.4% (n = 96,000);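 active = activation factor of 2 or more for CYP2C9 at a 5 µM dose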;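 note: 0 = sulfaphenazole-blocked wells and 1 = vehicle-only wells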
MRP-1 activ: MRP-1 activation; H69AR cells + doxorubicin, viability rescue, CellTiter-Glo; viability increase, % at 10 µM; actives 0.61% (n = 140,000);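 active = viability gain under doxorubicin at or above a set limit, the compound median plus 3 SD, cut at about 4.7% in these data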;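 note: MRP-1 overexpressing cells given doxorubicin 25 µM after compound pretreatment; 18-22 h compound pretreatment then 72 h with doxorubicin before readout; 0% = doxorubicin-only wells and 100% = vehicle-treated cells without doxorubicin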
CYP2C19 act: cytochrome P450 2C19 (human) activation; activation factor at 5 µM; 96,000 tested, under 10 active; P33261; recombinant CYP2C19, luciferin-H EGE luminescence; active compounds read high; 0 = fully inhibited enzyme, 1 = untreated enzyme;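 active = activation factor of at least 2 at 5 µM in the primary screen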;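 note: 0 = wells with 2.5 mM tranylcypromine and 1 = vehicle-only wells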
Target sequence (P33261 whole entry, looked up): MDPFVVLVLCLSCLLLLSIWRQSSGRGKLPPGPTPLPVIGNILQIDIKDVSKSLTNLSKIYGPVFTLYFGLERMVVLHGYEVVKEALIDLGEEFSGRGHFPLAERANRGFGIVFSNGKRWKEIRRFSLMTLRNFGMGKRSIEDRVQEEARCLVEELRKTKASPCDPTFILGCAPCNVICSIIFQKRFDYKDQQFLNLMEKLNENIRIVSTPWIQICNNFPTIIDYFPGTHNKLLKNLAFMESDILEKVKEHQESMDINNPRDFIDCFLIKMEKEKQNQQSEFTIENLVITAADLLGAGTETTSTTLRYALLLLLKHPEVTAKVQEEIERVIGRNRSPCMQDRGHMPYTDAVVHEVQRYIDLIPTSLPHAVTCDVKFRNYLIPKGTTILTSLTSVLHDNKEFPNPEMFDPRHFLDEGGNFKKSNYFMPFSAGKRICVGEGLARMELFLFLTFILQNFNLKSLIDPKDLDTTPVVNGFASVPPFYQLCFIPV
CYP2C19 inhib: blocks human cytochrome P450 2C19. actives 21% (n = 96,000). CYP2C19 Supersomes, luciferin-H EGE luminescence, 30 min. AID 778. inhibition, % at 5 µM;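 active = CYP2C19 inhibition above a set limit at 5 µM in the primary screen, cut at about 50% in these data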;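 note: plate controls were negative control wells for no effect and 2.5 mM tranylcypromine positive control for full effect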
MRP reversal: compounds reversing MRP-mediated drug resistance | H69AR cells + 2 uM doxorubicin, CellTiter-Glo, 72 h | differential viability (reversal), % at 10 µM | actives 0.04% (n = 85,000);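 active = viability drop by adding the cancer drug above about 55%, with treated viability meeting a 40% cutoff, limit read from the data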;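 note: viability without doxorubicin minus viability with 2 µM doxorubicin for each compound; larger differential means the compound sensitizes cells more to doxorubicin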
CYP2C9 inh: blocks human cytochrome P450 2C9. P11712. CYP2C9 Supersomes, luciferin-H conversion, luminescence. inhibition, % at 5 µM. actives 20% (n = 96,000). AID 777;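 active = blocking of liver enzyme CYP2C9 beyond about 50% at 5 µM, limit read from the data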
An asterisk follows results filed as active; · = not tested or not shown. Shown are actives, neighbours in structure and some others; about 21% of the full set was active somewhere.

SMILES	CYP2C9 activ	MRP-1 activ	CYP2C19 act	CYP2C19 inhib	MRP reversal	CYP2C9 inh
COc1ccc(C(=O)OCC(=O)Nc2ccc(F)c(F)c2)cc1OC	0.7	1	0.4	58*	·	29
N#C/C(=C\c1cn(-c2ccccc2)nc1-c1cccnc1)c1nnc2n1CCCCC2	0.1	-1	0.4	59*	13	93*
C=CCOC(=O)C1=C(C)NC(SCC)=C(C#N)C1c1ccc(Cl)cc1 (stereo unspecified)	0.1	-6	0.5	53*	-5	86*
COc1cc(/C=C2\SC(c3ccc(C)cc3)=NC2=O)cc(OC)c1OC	0.4	-1	0.8	22	·	63*
COc1cc(-c2nnc3sc(Cc4ccc(Cl)cc4)nn23)cc(OC)c1OC	·	·	·	·	1	·
Cc1ccc(Cn2c3ccccc3c3cn[nH]c(=O)c32)cc1	0.8	-2	1	-1	-2	18
CC(=O)c1cccc(NC(=O)COc2nsnc2N2CCOCC2)c1	0.6	-2	0.5	50	12	41
COc1cccc(CN2C(=O)c3cccc(N)c3C2=O)c1	·	0	·	·	·	·
CCCCCCn1c(SCC(=O)c2c(N)n(C)c(=O)n(C)c2=O)nc2ccccc21	0.3	-2	0.8	22	-6	75*
CC1(C)Oc2nc3ccccc3n2/C1=C\C#N	·	-1	·	·	17	·
O=C(Cn1nnc2ccccc2c1=O)N[C@@H](Cc1c[nH]c2ccccc12)C(=O)O	·	-1	·	·	·	·
Cc1cccc(NC(=O)CC2S/C(=N/c3nccs3)N(C)C2=O)c1 (stereo unspecified)	0.2	-1	0.5	54*	-18	80*
O=S(=O)(c1ccc(Cl)cc1)N1CCN=C1SCc1ccc(Cl)c(Cl)c1	·	-2	·	·	·	·
Fc1cccc(-c2cc3nc4c(c(N5CCOCC5)n3n2)CCCC4)c1	0.1	-2	0.4	63*	4	94*
CC1=C(C)[N+](=O)C2CCCCC2N1[O-] (stereo unspecified)	1	0	1.1	-10	4	3
CCOCCn1c(SCc2ccc(C)cc2)nc2c1c(=O)[nH]c(=O)n2C	0.7	-3	0.3	70*	5	34
Cc1cccc(C(=O)NC2CC3CCCC(C2)N3S(=O)(=O)c2ccccc2)c1 (stereo unspecified)	0.1	-4	0	97*	-19	91*
CC(=O)NS(=O)(=O)c1cccnc1Nc1cccc(Cl)c1	0.5	-1	0.9	9	·	50*
CCN(CC)C(=O)CSc1nc2ccccc2c(=O)n1CC	0.7	-2	0.8	15	·	31
COc1ccc(N2CCN(C(=O)CN(C)S(=O)(=O)c3cnc[nH]3)CC2)cc1	·	-1	·	·	9	·
COc1cc(C(=S)N2CCCC2)ccc1OC(=O)c1ccc(Cl)cc1[N+](=O)[O-]	1.6	-4	0.7	32	·	-59
COc1ccc(C(C)=O)cc1COC(=O)c1cc(C)oc1C	0.3	-1	0.4	61*	14	66*
O=C(C1CCC(=O)N1C1CCCCC1)N1CCN(c2ccc(F)cc2)CC1 (stereo unspecified)	1	-2	1	-3	-12	2
CCN(CC)C(=O)C1CCCN(c2ccc([N+](=O)[O-])cc2/C=N/NC(=O)c2cccc(O)c2)C1 (stereo unspecified)	0.1	-4	0.1	89*	·	93*
CS(=O)(=O)N(CCc1ccccc1)CC(=O)N1CCN(c2ccc(F)cc2)CC1	·	0	·	·	18	·
SMILES	CYP2C9 activ	MRP-1 activ	CYP2C19 act	CYP2C19 inhib	MRP reversal	CYP2C9 inh
COc1cccc(OCc2nc3ncc(Br)cc3[nH]2)c1	0.6	-2	0.5	54*	-23	35
O=C(O)c1cc(S(=O)(=O)Nc2ccc3c(c2)OCCO3)c(Cl)cc1Cl	0.5	-1	0.9	15	0	51*
Cc1cc(N2CCN(S(=O)(=O)c3ccccc3)CC2)c2ccccc2n1	0.6	0	0.3	65*	-3	44
CC(=O)c1ccccc1NC(=O)CSc1nnc2ccccn12	1.1	-1	1	3	-3	-6
CC(=O)OC(C(=O)NCc1ccc2c(c1)OCO2)c1ccccc1Cl (stereo unspecified)	0.5	-1	0.1	93*	6	54*
CC(=O)c1cc2c(cc1NC(=O)CN1CCN(c3cccc(C(F)(F)F)c3)CC1)OCO2	·	4	·	·	3	·
COc1ccccc1NC(=S)NNC(=O)c1c(Cl)c(C)nn1C	0.3	-3	0.9	7	·	66*
Fc1ccccc1NC(=S)NN(Cc1ccccc1)c1ccccc1	0.2	-1	0	95*	·	82*
CCOC(=O)c1c(C)n(C)c2ccc(OCC(O)Cn3c(C)nc4ccccc43)cc12 (stereo unspecified)	0.3	-1	0.5	47	·	70*
CCOC(=O)c1c(-c2cccs2)csc1NC(=O)CC(C)C	0.9	1	0.9	15	-31	10
O=S(=O)(c1cc(Cl)ccc1Cl)N1CCCC1	3.5*	0	0.4	56*	17	-248
COCc1cc(C)nc(OCC(=O)N/N=C/c2ccc(OC)c(OC)c2)c1C#N	·	1	·	·	·	·
C/C(=N\NC(=O)CN1CCOCC1)C(C)(C)C	1.1	-1	1.1	-8	·	-9
Cc1cccc(N2CCN(c3ccc(N4C(=O)CCCC4=O)cc3[N+](=O)[O-])CC2C)c1 (stereo unspecified)	·	-1	·	·	·	·
N#Cc1c(NC(=O)CN2C(=O)c3ccccc3C2=O)oc(-c2ccccc2)c1-c1ccccc1	·	·	·	·	-15	·
CCN(Cc1ccccc1)S(=O)(=O)c1ccc(C(=O)N2CCN(c3nc4ccccc4s3)CC2)cc1	·	-2	·	·	·	·
OCCc1ccc(-c2ccc(Cl)cc2)o1	0.5	0	0.5	47	4	45
O=C(NCC(=O)N(Cc1ccco1)C(C(=O)NC1CCCC1)c1ccncc1)c1cccs1 (stereo unspecified)	·	-3	·	·	10	·
CCOC(=O)C(NC(C)=O)C(OC(C)=O)c1cccc([N+](=O)[O-])c1 (stereo unspecified)	1	0	0.9	5	·	0
Cc1ccc(S(=O)(=O)N(CC(O)CN2CCOCC2)c2cc(Cl)ccc2Cl)cc1 (stereo unspecified)	0.8	-2	0.5	54*	0	18
O=C(NCc1ccco1)c1ccc(Cn2c(=O)c3ccccc3n(Cc3cccc(Cl)c3)c2=O)cc1	1	-1	1	2	1	0
CC(=NC1CCCCC1)C1=C(O)c2ccccc2C1=O	0.1	·	0.1	87*	-11	86*
CNC(=O)CSc1nnc(-c2ccco2)n1-c1ccc(C)cc1	·	-2	·	·	17	·
Nn1c(Cc2ccccc2F)nnc1SCn1nnc2ccccc2c1=O	0.7	-1	0.4	64*	7	26
CCOC(=O)c1cnc(SC)nc1Sc1ccccc1	0.4	0	1	3	20	60*
SMILES	CYP2C9 activ	MRP-1 activ	CYP2C19 act	CYP2C19 inhib	MRP reversal	CYP2C9 inh
CCOC(=O)C1CCCN(CC(=O)NC2=Nc3ccccc3N=C(C)C2c2ccccc2)C1 (stereo unspecified)	0.1	-1	0.1	90*	-7	91*
CCc1ccc(/C=N/NC(=O)c2cc(-c3ccccc3OC)nc3ccccc23)s1	0.1	-1	0.3	66*	·	94*
COc1ccc(-c2ccc(-c3noc(C4CCCCC4)n3)c(OC)n2)cc1	0.8	3	0.9	12	-5	24
CCOCCCNS(=O)(=O)c1ccc(-n2cnnn2)c(OC)c1	1.3	1	0.1	89*	16	-34
CC(C)N(C(=O)CSc1nc2ccccc2n1-c1ccccc1)C(C)C	·	-2	0.5	51*	3	·
O=C(Cn1cnc2ccccc21)N/N=C/c1ccccc1[N+](=O)[O-]	·	-1	·	·	·	·

High-throughput results: PubChem, several laboratories
